Assay results from PubChem BioAssay AID1159580 (chemical genetic matrix, 2015).
Out of some 5,500 compounds screened, about 2,000 (36%) were called active. Another 18% or so got no clear call; they are omitted. No stated cut-off is given here; in the data, active means normalized growth mostly below about 0.91 (no sharp cut-off); inconclusive means no clear call, values can overlap the other calls; inactive means mostly above about 0.92. The list shows a part of the results.

Experiment: chemical genetic growth profiling, strain panel (AID 1159580);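 further: tested at 20 µM; growth read once vehicle control cultures reached saturation at 30 °C; 1 = growth at the plate median or of vehicle wells; lower values mean less growth of the strain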
Conditions: growth OD

Measured: normalized growth

CCCCOc1cc(C(=O)NCCN(CC)CC)c2ccccc2n1
inactive: S. cerevisiae deletion strains, locus YJR075W, strain HOC1, hits give low values 0.999 | S. cerevisiae deletion strains, locus YKL009W, strain mrt4, hits give low values 1 | S. cerevisiae deletion strains, locus YKL068W, hits give low values 0.994 | S. cerevisiae deletion strains, locus YKL085W, strain MDH1 (second series), hits give low values 0.989 | S. cerevisiae deletion strains, locus YKL085W, strain MDH1, hits give low values 0.989 | S. cerevisiae deletion strains, locus YKL160W, strain elf1, hits give low values 0.964 | S. cerevisiae deletion strains, locus YKR001C, strain vps1, hits give low values 1.01 | S. cerevisiae deletion strains, locus YKR026C, strain gcn3, hits give low values 0.962 | S. cerevisiae deletion strains, locus YKR091W, strain srl3, hits give low values 0.973 | S. cerevisiae deletion strains, locus YLL001W, strain dnm1, hits give low values 0.939 | S. cerevisiae deletion strains, locus YLL026W, hits give low values 0.981 | S. cerevisiae deletion strains, locus YLL041C, strain sdh2, hits give low values 0.956 | S. cerevisiae deletion strains, locus YLR027C, strain aat2, hits give low values 0.97 | S. cerevisiae deletion strains, locus YLR039C, strain RIC1, hits give low values 1.13 | S. cerevisiae deletion strains, locus YLR058C, strain SHM2, hits give low values 1.01 | S. cerevisiae deletion strains, locus YLR102C, strain apc9, hits give low values 0.99 | S. cerevisiae deletion strains, locus YLR113W, strain HOG1, hits give low values 1.02 | S. cerevisiae deletion strains, locus YLR221C, strain rsa3, hits give low values 1.02 | S. cerevisiae deletion strains, locus YLR258W, strain gsy2, hits give low values 1 | S. cerevisiae deletion strains, locus YLR262C, strain YPT6 (second series), hits give low values 0.956 | S. cerevisiae deletion strains, locus YLR262C, strain YPT6, hits give low values 1.14 | S. cerevisiae deletion strains, locus YLR268W, strain sec22, hits give low values 1 | S. cerevisiae deletion strains, locus YLR320W, strain mms22, hits give low values 1.02 | S. cerevisiae deletion strains, locus YLR330W, strain CHS5, hits give low values 1.01 | S. cerevisiae deletion strains, locus YLR342W, strain FKS1 (second series), hits give low values 1.02 | S. cerevisiae deletion strains, locus YLR342W, strain FKS1, hits give low values 0.957 | S. cerevisiae deletion strains, locus YLR357W, strain rsc2, hits give low values 0.94 | S. cerevisiae deletion strains, locus YLR370C, strain arc18, hits give low values 0.971 | S. cerevisiae deletion strains, locus YLR371W, strain rom2, hits give low values 0.99 | S. cerevisiae deletion strains, locus YLR384C, strain iki3, hits give low values 0.959 | S. cerevisiae deletion strains, locus YLR418C, strain cdc73, hits give low values 0.984 | S. cerevisiae deletion strains, locus YML016C, strain PPZ1, hits give low values 1.01 | S. cerevisiae deletion strains, locus YML032C, strain rad52, hits give low values 0.989 | S. cerevisiae deletion strains, locus YML120C, strain ndi1, hits give low values 0.969 | S. cerevisiae deletion strains, locus YML124C, strain tub3, hits give low values 0.994 | S. cerevisiae deletion strains, locus YMR058W, strain fet3, hits give low values 0.968 | S. cerevisiae deletion strains, locus YMR078C, strain ctf18, hits give low values 0.991 | S. cerevisiae deletion strains, locus YMR125W, strain sto1, hits give low values 0.931 | S. cerevisiae deletion strains, locus YMR129W, hits give low values 0.982 | S. cerevisiae deletion strains, locus YMR205C, strain PFK2, hits give low values 0.972 | S. cerevisiae deletion strains, locus YMR223W, strain ubp8, hits give low values 0.987 | S. cerevisiae deletion strains, locus YMR231W, strain pep5, hits give low values 0.96 | S. cerevisiae deletion strains, locus YMR263W, strain SAP30, hits give low values 1 | S. cerevisiae deletion strains, locus YMR307W, strain GAS1, hits give low values 1.1 | S. cerevisiae deletion strains, locus YNL067W, strain RPL9B, hits give low values 0.995 | S. cerevisiae deletion strains, locus YNL071W, strain lat1, hits give low values 0.985 | S. cerevisiae deletion strains, locus YNL128W, strain TEP1, hits give low values 1 | S. cerevisiae deletion strains, locus YNL153C, strain GIM3, hits give low values 0.994 | S. cerevisiae deletion strains, locus YNL183C, strain NPR1, hits give low values 0.975 | S. cerevisiae deletion strains, locus YNL209W, strain ssb2, hits give low values 0.985 | S. cerevisiae deletion strains, locus YNL233W, strain BNI4, hits give low values 0.997 | S. cerevisiae deletion strains, locus YNL248C, strain rpa49, hits give low values 0.979 | S. cerevisiae deletion strains, locus YNL250W, strain rad50, hits give low values 0.996 | S. cerevisiae deletion strains, locus YNL271C, strain bni1, hits give low values 0.991 | S. cerevisiae deletion strains, locus YNL298W, strain CLA4, hits give low values 0.998 | S. cerevisiae deletion strains, locus YNL307C, strain MCK1, hits give low values 0.984 | S. cerevisiae deletion strains, locus YNL322C, strain KRE1 (second series), hits give low values 0.951 | S. cerevisiae deletion strains, locus YNL322C, strain KRE1, hits give low values 1 | S. cerevisiae deletion strains, locus YNR049C, strain mso1, hits give low values 0.967 | S. cerevisiae deletion strains, locus YNR052C, strain pop2, hits give low values 0.985 | S. cerevisiae deletion strains, locus YOL012C, strain htz1 0.896 | S. cerevisiae deletion strains, locus YOL147C, strain pex11, hits give low values 0.998 | S. cerevisiae deletion strains, locus YOR001W, strain rrp6, hits give low values 0.935 | S. cerevisiae deletion strains, locus YOR061W, strain CKA2, hits give low values 1.01 | S. cerevisiae deletion strains, locus YOR069W, strain VPS5, hits give low values 1 | S. cerevisiae deletion strains, locus YOR070C, strain gyp1, hits give low values 0.991 | S. cerevisiae deletion strains, locus YOR080W, strain dia2, hits give low values 0.962 | S. cerevisiae deletion strains, locus YOR083W, strain WHI5, hits give low values 0.967 | S. cerevisiae deletion strains, locus YOR106W, strain vam3, hits give low values 0.966 | S. cerevisiae deletion strains, locus YOR136W, strain idh2, hits give low values 0.998 | S. cerevisiae deletion strains, locus YOR144C, strain elg1, hits give low values 0.992 | S. cerevisiae deletion strains, locus YOR184W, strain ser1, hits give low values 0.995 | S. cerevisiae deletion strains, locus YOR231W, strain MKK1, hits give low values 1.03 | S. cerevisiae deletion strains, locus YOR265W, strain rbl2, hits give low values 0.976 | S. cerevisiae deletion strains, locus YOR270C, strain vph1, hits give low values 0.933 | S. cerevisiae deletion strains, locus YOR290C, strain snf2, hits give low values 0.977 | S. cerevisiae deletion strains, locus YOR316C, strain cot1, hits give low values 0.996 | S. cerevisiae deletion strains, locus YPL051W, strain arl3, hits give low values 0.989 | S. cerevisiae deletion strains, locus YPL055C, strain LGE1, hits give low values 1.02 | S. cerevisiae deletion strains, locus YPL078C, strain atp4, hits give low values 0.936 | S. cerevisiae deletion strains, locus YPL106C, strain sse1, hits give low values 0.921 | S. cerevisiae deletion strains, locus YPL240C, strain hsp82, hits give low values 0.962 | S. cerevisiae deletion strains, locus YPL256C, strain CLN2, hits give low values 1.01 | S. cerevisiae deletion strains, locus YPR119W, strain clb2, hits give low values 0.994 | S. cerevisiae deletion strains, locus YPR141C, strain kar3, hits give low values 1 | S. cerevisiae deletion strains, locus YPR163C, strain tif3, hits give low values 1 | S. cerevisiae deletion strains, locus YPR167C, strain met16, hits give low values 0.986 | S. cerevisiae deletion strains, strain wtn01, hits give low values 1.02 | S. cerevisiae strains, strain wild type, hits give low values 1
